Measured values: PubChem BioAssay (NCI)
This is part of a sample that, as a whole, favours compounds with a hit. Of some 83,000 tested, about 20% had one in any assay.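 Each cell line was grown in a 96-well plate and treated with one concentration of compound for 48 hours. Values below 10 were considered active.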 Values without a mark were called inactive. The source made the active and inactive calls.

What follows are compounds tested on IGROV1 ovarian (assay: NCI-60 one-dose screen, 48 h (100 = growth as untreated, 0 = no growth, -100 = all killed)). Conditions: 10 µM unless noted.
Description: Growth inhibition of the IGROV1 human tumor cell line is measured as a screen for anti-cancer activity. Cells are grown in 96 well plates and exposed to the test compound for 48 hours. Compounds are tested at a single concentration, which is 10^-5 M for most compounds. The reported endpoint is percent growth (GI% or GIPRCNT), where numbers from 0 - 100% represent growth inhibition, and numbers from -100% - 0 represent cell death. For example, a value of 40 represents 60% growth inhibition. A value of 0 means no net growth occurred over the course of the experiment. A value of -40 indicates 40% of cells at the beginning of the experiment died by the end of the experiment. A value of -100 means all cells are dead at the end of the experiment.
NCI-60 Human Tumor Cell Lines Screen was performed using the standard one-dose NCI protocol, which is described in more detail at https://dtp.cancer.gov/discovery_development/nci-60/default.htm.
Compounds with GIPRCNT values below 10 were considered active. Activity score was based on GIPRCNT using the following formula: […]
Score is 0 for GIPRCNT values of 100 or above, 50 for GIPRCNT values of 0, and 100 for GIPRCNT values of -100.

Compound	growth
O=C(c1cccc(F)c1)n1ccc2cc(NC(=S)Nc3cccnc3)ccc21	97.4%
O=C1Nc2cc(OC(F)(F)F)ccc2Oc2ccc(-c3ccnc(N4CCNCC4)c3)cc21	-1.58% (active)
O=C1c2c(c3c4cccnc4[nH]c3c3ccc4ccccc4c23)C(=O)N1CCN1CCOCC1	57.7%
COc1cc2oc(-c3cccc(NC(=O)c4cc(NC(=O)[C@H](C)N)ccc4Cl)c3)cc(=O)c2c(OC)c1OC	96.7%
N#C/C(=C\c1ccc(-c2ccc(F)cc2)o1)C(=O)Nc1ncc(Cc2ccc(Cl)cc2Cl)s1	-1.72% (active)
Cc1cc(Cl)cc(NS(=O)(=O)c2ccc(-c3cnc(C4CC4)o3)cc2)c1	33.2%
CCOC(=O)c1c(NCC(=O)Nc2ccc(Br)cc2)sc2c1CCCC2	22%
COc1cc(-c2nc(SCc3ccc(C)cc3)[nH]c(=O)c2C#N)ccc1OCc1ccccc1	116%
COc1cc2c3c(n(CCCNC4CCCCC4)c(=O)c2cc1OC)-c1cc2c(cc1C3=O)OCO2	-30.9% (active)
Oc1ccc(CSc2nnc(-c3ccccc3)n2-c2ccccc2)c2cccnc12	9.4% (active)
O=c1[nH]c(CCl)nc2c1cnn2-c1ccccc1	95.9%
N#Cc1c(NC(=O)c2ccccc2C(F)(F)F)sc2c1CCC(=O)C2	15.2%
COc1ccc(-c2no[n+]([O-])c2Nc2ccccc2Br)cc1	85.4%
ClC(Cl)c1nc(-c2cccs2)n2nc(-c3ccccc3)cc2n1	47.2%
N#Cc1c(-c2ccccc2)cc(-c2c[nH]c3ccccc23)nc1-c1c[nH]c2ccccc12	82.1%
O=C(Nc1ccccc1)Nc1nc2ccc([N+](=O)[O-])cc2s1	19.7%
COc1ccc(N2C(=O)c3cc(OC)c(OC)cc3NC2SCc2ccccc2)cc1 (stereo not given)	102%
COc1ccc(C2CC(c3ccc(Nc4nc(NCCO)nc(Nc5ccc(Cl)cc5)n4)cc3)=Nc3c(N)nc(N)nc3N2)cc1 (stereo not given)	74%
O=C1Nc2ccc(Cl)cc2/C1=C/c1ccc(OCc2ccc(Br)cc2F)cc1	104%
C=C(C)C(=O)O[C@H]1C[C@@]2(C)OC(=CC2=O)/C(CO)=C\[C@H]2OC(=O)C(=C)[C@H]12	-36% (active)

Compound	growth
O=C(N/N=C\c1ccc(Cl)cc1)c1ccc2nc(-c3ccc(Br)cc3)[nH]c2c1	-43.6% (active)
O=C1CC2(CCOCC2)Oc2ncccc21	8.85% (active)
Cc1nn(-c2ccccc2)cc1/C=N/Nc1nc(Nc2ccccc2)nc(Nc2ccc(S(N)(=O)=O)cc2)n1	13.1%
CS(=O)c1nccc(-c2c(-c3ccc(F)c(OCc4ccccc4)c3)nc3sccn23)n1 (stereo not given)	68.7%
N#C/C(=C\c1ccc(Cl)cc1Cl)C(N)=O	102%
O=C(CCCCCCN1CC(=O)N2[C@@H](c3ccc(Cl)c(F)c3)c3[nH]c4ccccc4c3C[C@H]2C1=O)NO	64.5%
COc1cc(O)c2c(c1)/C=C/C[C@H](O)[C@H](O)C(=O)/C=C\C[C@H](C)OC2=O	9.18% (active)
O=C(COc1ccc(/C=C2\SC(=O)NC2=O)cc1)Nc1ccc(C(=O)/C=C/c2cc3ccccc3nc2Cl)cc1	71.4%
CCOC(=O)Nc1ccc(-c2nc(-c3cccc(O)c3)c(-c3ccnc(Br)c3)[nH]2)cc1	33%
C/C(=C(/c1ccc(O)cc1)c1ccc(OCCN2CCCC2)cc1)c1ccc(Cl)cc1	55.4%
COc1ccc(-c2ccnc3c(C#N)c(Nc4ccccc4)nn23)cc1OC	96.1%
O=C(/C=C/c1cn(-c2ccccc2)nc1-c1ccc(Cl)cc1)c1cc2ccccc2oc1=O	35.4%
C#CCOc1ccccc1C(Nc1ccccc1)c1nnnn1C1CCCCC1 (stereo not given)	89.6%
CC(=O)NC(C)(C)C(=O)N[C@@H](C)C(=O)NC(C)(C)C(=O)N[C@@H](C)C(=O)NC(C)(C)C(=O)N[C@@H](C)C(=O)N[C@@H](CCC(N)=O)C(=O)NC(C)(C)C(=O)N[C@H](C(=O)NC(C)(C)C(=O)NCC(=O)N[C@@H](CC(C)C)C(=O)NC(C)(C)C(=O)N1CCC[C@H]1C(=O)N[C@H](C(=O)NC(C)(C)C(=O)NC(C)(C)C(=O)N[C@@H](CCC(N)=O)C(=O)N[C@@H](CCC(N)=O)C(=O)N[C@H](CO)CC1CCCCC1)C(C)C)C(C)C	49.3% [5 µM]
O=[N+]([O-])c1ccc(-c2nnc(SCc3ccc(O)c4ncccc34)n2-c2ccccc2)cc1	30.6%
O=C1c2c(c3c4cc(O)ccc4oc3c3[nH]c4ccccc4c23)C(=O)N1O	0.286% (active)
CC(=O)Oc1ccc(CCN2C(=O)CSC2=S)cc1	103%
IP(CCCSc1n(Cc2ccc3ccccc3c2)c(-c2ccccc2)c(-c2ccccc2)[n+]1Cc1ccc2ccccc2c1)(c1ccccc1)(c1ccccc1)c1ccccc1	23.9%
COc1ccc(C(=O)c2c(N)c(C#N)cn2-c2cccc(OC)c2)cc1	32%
Cn1ccnc1C(=O)/C=C/c1ccc(C(=O)Nc2ccc(NC(=O)CCNC(=O)c3csc(Br)n3)cc2)cc1	41.7%
